# Data taken from PubChem BioAssay (NCATS).
# Where “and” joins values, the source holds several entries; their conditions need not be identical. Equal entries are not always repeated. Records with an inconclusive call do not appear. Where a structure was tested more than once in an assay, its records may differ in their call. Calls of active or inactive are those of the source. Calls come from the whole dose curve; as a rule, active = well fitted curve in the direction sought with a large enough effect; inconclusive = small, poorly fitted or top-dose-only effect, or another doubt; inactive = no such curve, though single readings can be large; an effect the other way counts as inactive or inconclusive.
# Test: Viability qHTS for spleen associated tyrosine kinase inhibitor (SYKi) drug resistant MV4-11 cells (AID 1963824); note: nearly all actives have a fitted effect of over 35% in size
# Conditions: SYKi-resistant MV4-11 viability, CellTiter-Glo, 72 h; series mostly up to 45 µM; viability, % of control: at the top concentration
# Procedure, shortened: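 SYK inhibitor-resistant MV4-11 AML cells, 500 per well, added to predispensed compounds and incubated 72 hr at 37 C, 5% CO2. Viability measured by CellTiter-Glo luminescence after 10 min at room temperature.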
# Potency is the fitted concentration of half-maximal effect.
SMILES,Potency,"viability, % of control"
COc1ccccc1C(=O)Nc1cc2c(cc1N1CCCCC1)n(C)c(=O)n2C,14.8 µM (active),–
C=CC(=O)Nc1cccc(Oc2nc(Nc3ccc(N4CCN(C)CC4)c(F)c3)nc3[nH]ccc23)c1,0.525 µM (active),–
COc1cc(N2CCN(C(C)=O)CC2)ccc1Nc1ncc(Cl)c(Nc2ccc(N3CCN(C(C)=O)CC3)cc2OC)n1,366 nM (active) and 1.05 µM (active),–
CC(/C=C1\SC(=S)N(CC(=O)O)C1=O)=C\c1ccccc1,–,67.5% (inactive)
O=C(Nc1ccc(Cl)cc1)Nc1ccc(Cl)c(C(F)(F)F)c1,7.5 µM (active),–
COc1cc(Cc2cnc(N)nc2N)cc(OC)c1OC,–,101% (inactive)
COCCN1CCN(Cc2ccc(-c3n[nH]c4c3C(=O)c3c(NC(=O)NN5CCOCC5)cccc3-4)cc2)CC1,0.0209 µM (active),–
CC(=O)N(CC(O)CO)c1c(I)c(C(=O)NCC(O)CO)c(I)c(C(=O)NCC(O)CO)c1I (stereo not given),–,80.6% (inactive)
CCN(CC)CCCC(C)Nc1c2ccc(Cl)cc2nc2ccc(OC)cc12 (stereo not given),2.09 µM (active) and 3.99 µM (active),–
CO[C@@H]1[C@@H](O)[C@H](O)[C@@H](n2c3c(Cl)cccc3c3c4c(c5c6cccc(Cl)c6[nH]c5c32)C(=O)NC4=O)O[C@H]1CO,0.742 µM (active),–
CNCCCOc1cc(F)c(-c2c(Cl)nc3ncnn3c2N[C@@H](C)C(F)(F)F)c(F)c1,0.0372 µM (active),–
Oc1ccc(Cl)cc1Sc1cc(Cl)ccc1O,15 µM (active),–
Nc1nc(N)c2nc(-c3cccc(Cl)c3)c(N)nc2n1,1.48 µM (active),–
CN1Cc2c(N)cccc2C(c2ccccc2)C1 (stereo not given),–,83.2% (inactive)
CCc1cccc2c3c([nH]c12)[C@@](CC)(CC(=O)O)OCC3,14.8 µM (active),–
Cc1[nH]c(/C=C2\C(=O)Nc3ccc(S(=O)(=O)N(C)c4cccc(Cl)c4)cc32)c(C)c1C(=O)N1CCN(C)CC1,1.46 µM (active) and 2.09 µM (active),–
C#C[C@]1(O)CC[C@H]2[C@@H]3CCC4=CC(=O)CC[C@@H]4[C@H]3CC[C@@]21CC,9.34 µM (active),–
S=c1[nH]c2ccccc2s1,0.545 µM (active),–
CC(C)n1c(=O)cc(N[C@@H](C)c2ccccc2)[nH]c1=O,11.8 µM (active),–
CN1CCCN=C1COC(=O)C(O)(c1ccccc1)C1CCCCC1 (stereo not given),–,86.4% (inactive)

SMILES,Potency,"viability, % of control"
CCOC(=O)NNc1nncc2ccccc12,–,84.5% (inactive)
C=CC(=O)Nc1cc(N2CCN(CC)CC2)ccc1Nc1cc(N(C)C(=O)Nc2c(Cl)c(OC)cc(OC)c2Cl)ncn1,7.42 µM (active),–
CCOC(=O)O[C@]1(C(=O)OCCl)CC[C@H]2[C@@H]3CCC4=CC(=O)C=C[C@]4(C)[C@H]3[C@@H](O)C[C@@]21C,–,87.7% (inactive)
COc1ccc(/C=N/NC(=O)c2ccncc2)cc1OC,–,96.5% (inactive)
COc1cc(NS(C)(=O)=O)ccc1Nc1c2ccccc2nc2ccccc12,0.468 µM (active),–
Cc1onc(-c2ccccc2)c1-c1ccc(S(N)(=O)=O)cc1,14.8 µM (active),–
Cc1cc(-n2nc3ccc(Cl)cc3n2)c(O)c(C(C)(C)C)c1,–,80.2% (inactive)
Cc1ccsc1/C=C/C1=NCCCN1C,–,73.9% (inactive)
C[C@@H](C1=C(CCN(C)C)Cc2ccccc21)c1ccccn1,–,70.8% (inactive)
Nc1ncnc2nc[nH]c12,–,119% (inactive)
CCOC(=O)NNc1ccc(N(CC)CC(C)O)nn1 (stereo not given),–,110% (inactive)
CN(C)[C@@H]1C(=O)C(C(N)=O)=C(O)[C@@]2(O)C(=O)C3=C(O)c4c(O)ccc(Cl)c4[C@@H](O)[C@H]3C[C@@H]12,8.41 µM (active),–
CC[C@H](CC[C@@H](C)[C@H]1CC[C@H]2[C@@H]3CC=C4C[C@@H](O)CC[C@]4(C)[C@H]3CC[C@]12C)C(C)C,–,76.6% (inactive)
O=c1ncccn1[C@@H]1O[C@H](CO)[C@@H](O)[C@H]1O,16.6 µM (active),–
C[C@]12CCC(=O)C=C1[C@@H]1C[C@@H]1[C@H]1[C@@H]3[C@@H]4C[C@@H]4[C@@]4(CCC(=O)O4)[C@@]3(C)CC[C@@H]12,21.1 µM (active) and 18.6 µM (active),–
COc1ccc2cc(C=O)ccc2c1,–,81.2% (inactive)
Cc1ccc(NC(=O)NCc2ccc3c(c2)CN(C2CCC(=O)NC2=O)C3=O)cc1Cl (stereo not given),0.0013 µM (active),–
Cc1ccc(Sc2ccccc2N2CCNCC2)c(C)c1,4.68 µM (active),–
OC[C@H]1O[C@@H](n2cnc3c(=S)nc[nH]c32)[C@H](O)[C@@H]1O,1.19 µM (active),–
Clc1cccc(C(c2ccc3nc[nH]c3c2)n2ccnc2)c1 (stereo not given),inactive and 18.6 µM (active),–

# Test: Cellular viability qHTS for adrenocortical cancer (ACC) cell line SW-13 (AID 1963989); note: nearly all actives have a fitted effect of over 65% in size;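 for activity (max response): cells grown in serum-free medium with ITS supplement; % is set by controls: 0 for no effect and ±100 for the full control effect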
# Conditions: SW-13 ACC cells viability, CellTiter-Glo, 48 h; activity (max response): stronger effect = lower value
# Procedure, shortened: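 Compound titrations (up to 46 uM final, in DMSO) were applied to SW-13 cells for 48 h at 37C/5% CO2. Reading used CellTiter-Glo after 20 min at room temperature; fitted curves yielded IC50 and efficacy.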
SMILES,activity (max response),Potency
COc1ccccc1C(=O)Nc1cc2c(cc1N1CCCCC1)n(C)c(=O)n2C,-17.1% (inactive),–
C=CC(=O)Nc1cccc(Oc2nc(Nc3ccc(N4CCN(C)CC4)c(F)c3)nc3[nH]ccc23)c1,–,2.82 µM (active)
COc1cc(N2CCN(C(C)=O)CC2)ccc1Nc1ncc(Cl)c(Nc2ccc(N3CCN(C(C)=O)CC3)cc2OC)n1,–,25.1 µM (active)
CC(/C=C1\SC(=S)N(CC(=O)O)C1=O)=C\c1ccccc1,4.22% (inactive),–
O=C(Nc1ccc(Cl)cc1)Nc1ccc(Cl)c(C(F)(F)F)c1,–,2.91 µM (active)
COc1cc(Cc2cnc(N)nc2N)cc(OC)c1OC,-3.43% (inactive),–
COCCN1CCN(Cc2ccc(-c3n[nH]c4c3C(=O)c3c(NC(=O)NN5CCOCC5)cccc3-4)cc2)CC1,–,0.316 µM (active)
CC(=O)N(CC(O)CO)c1c(I)c(C(=O)NCC(O)CO)c(I)c(C(=O)NCC(O)CO)c1I (stereo not given),11.9% (inactive),–
CCN(CC)CCCC(C)Nc1c2ccc(Cl)cc2nc2ccc(OC)cc12 (stereo not given),–,28.2 µM (active)
CO[C@@H]1[C@@H](O)[C@H](O)[C@@H](n2c3c(Cl)cccc3c3c4c(c5c6cccc(Cl)c6[nH]c5c32)C(=O)NC4=O)O[C@H]1CO,–,0.316 µM (active)
CNCCCOc1cc(F)c(-c2c(Cl)nc3ncnn3c2N[C@@H](C)C(F)(F)F)c(F)c1,–,0.0501 µM (active)
Oc1ccc(Cl)cc1Sc1cc(Cl)ccc1O,–,3.26 µM (active)
Nc1nc(N)c2nc(-c3cccc(Cl)c3)c(N)nc2n1,–,1.26 µM (active)
CN1Cc2c(N)cccc2C(c2ccccc2)C1 (stereo not given),-0.946% (inactive),–
CCc1cccc2c3c([nH]c12)[C@@](CC)(CC(=O)O)OCC3,-21.1% (inactive),–
Cc1[nH]c(/C=C2\C(=O)Nc3ccc(S(=O)(=O)N(C)c4cccc(Cl)c4)cc32)c(C)c1C(=O)N1CCN(C)CC1,–,17.8 µM (active)
C#C[C@]1(O)CC[C@H]2[C@@H]3CCC4=CC(=O)CC[C@@H]4[C@H]3CC[C@@]21CC,-2.48% (inactive) and -7.29% (inactive),–
S=c1[nH]c2ccccc2s1,3% (inactive),–
CC(C)n1c(=O)cc(N[C@@H](C)c2ccccc2)[nH]c1=O,6.06% (inactive),–
CN1CCCN=C1COC(=O)C(O)(c1ccccc1)C1CCCCC1 (stereo not given),6.26% (inactive),–

SMILES,activity (max response),Potency
CCOC(=O)NNc1nncc2ccccc12,4.25% (inactive),–
C=CC(=O)Nc1cc(N2CCN(CC)CC2)ccc1Nc1cc(N(C)C(=O)Nc2c(Cl)c(OC)cc(OC)c2Cl)ncn1,-15% (inactive),–
CCOC(=O)O[C@]1(C(=O)OCCl)CC[C@H]2[C@@H]3CCC4=CC(=O)C=C[C@]4(C)[C@H]3[C@@H](O)C[C@@]21C,8.33% (inactive) and -8.79% (inactive),–
COc1ccc(/C=N/NC(=O)c2ccncc2)cc1OC,-2.5% (inactive),–
COc1cc(NS(C)(=O)=O)ccc1Nc1c2ccccc2nc2ccccc12,–,5.62 µM (active)
Cc1onc(-c2ccccc2)c1-c1ccc(S(N)(=O)=O)cc1,-10.6% (inactive) and -23.5% (inactive),–
Cc1cc(-n2nc3ccc(Cl)cc3n2)c(O)c(C(C)(C)C)c1,9.75% (inactive),–
Cc1ccsc1/C=C/C1=NCCCN1C,-3.84% (inactive),–
C[C@@H](C1=C(CCN(C)C)Cc2ccccc21)c1ccccn1,-0.59% (inactive),–
Nc1ncnc2nc[nH]c12,2.49% (inactive),–
CCOC(=O)NNc1ccc(N(CC)CC(C)O)nn1 (stereo not given),-8.2% (inactive),–
CN(C)[C@@H]1C(=O)C(C(N)=O)=C(O)[C@@]2(O)C(=O)C3=C(O)c4c(O)ccc(Cl)c4[C@@H](O)[C@H]3C[C@@H]12,-3.2% (inactive),–
CC[C@H](CC[C@@H](C)[C@H]1CC[C@H]2[C@@H]3CC=C4C[C@@H](O)CC[C@]4(C)[C@H]3CC[C@]12C)C(C)C,-11% (inactive),–
O=c1ncccn1[C@@H]1O[C@H](CO)[C@@H](O)[C@H]1O,-5.69% (inactive),–
C[C@]12CCC(=O)C=C1[C@@H]1C[C@@H]1[C@H]1[C@@H]3[C@@H]4C[C@@H]4[C@@]4(CCC(=O)O4)[C@@]3(C)CC[C@@H]12,-8.86% (inactive) and -13.4% (inactive),–
COc1ccc2cc(C=O)ccc2c1,8.85% (inactive),–
Cc1ccc(NC(=O)NCc2ccc3c(c2)CN(C2CCC(=O)NC2=O)C3=O)cc1Cl (stereo not given),–,0.0089 µM (active)
Cc1ccc(Sc2ccccc2N2CCNCC2)c(C)c1,–,25.1 µM (active)
OC[C@H]1O[C@@H](n2cnc3c(=S)nc[nH]c32)[C@H](O)[C@@H]1O,–,9.2 µM (active)
Clc1cccc(C(c2ccc3nc[nH]c3c2)n2ccnc2)c1 (stereo not given),10.9% (inactive) and -12.2% (inactive),–
